Assay results from PubChem BioAssay (NCI).
Compounds without any hit were thinned out: in the full panel of roughly 83,000, 20% have a hit.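 Step 1: grow cells in 96-well plates. Step 2: add test compound at a single concentration. Step 3: incubate 48 h. Step 4: record percent growth.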 A number with no mark means an inactive call. Activity calls are given as the source filed them. Rule for the calls: active = growth percent below 10; inactive = the rest.

Assays:
Assay in all cases: NCI-60 one-dose screen, 48 h (100 = growth as untreated, 0 = no growth, -100 = all killed)
Conditions in all cases: 10 µM
HT29 colon = tested on: HT29 colon
SNB-75 CNS = tested on: SNB-75 CNS
SNB-19 CNS = tested on: SNB-19 CNS
U251 CNS = tested on: U251 CNS
PC-3 prostate = tested on: PC-3 prostate
SK-MEL-5 melanoma = tested on: SK-MEL-5 melanoma
UACC-62 melanoma = tested on: UACC-62 melanoma
LOX IMVI melanoma = tested on: LOX IMVI melanoma
SK-MEL-28 melanoma = tested on: SK-MEL-28 melanoma
SK-MEL-2 melanoma = tested on: SK-MEL-2 melanoma

| SMILES | growth (HT29 colon) | growth (SNB-75 CNS) | growth (SNB-19 CNS) | growth (U251 CNS) | growth (PC-3 prostate) | growth (SK-MEL-5 melanoma) | growth (UACC-62 melanoma) | growth (LOX IMVI melanoma) | growth (SK-MEL-28 melanoma) | growth (SK-MEL-2 melanoma) |
| --- | --- | --- | --- | --- | --- | --- | --- | --- | --- | --- |
| Clc1ccc(Sc2nc(NC3CC3)nc(Sc3ccc(Cl)cc3)n2)cc1 | 48.8% | 92% | 105% | 80% | 46.8% | 87.9% | 82.2% | 91.3% | 87.5% |  |
| O=C(CCCCC[P+](c1ccccc1)(c1ccccc1)c1ccccc1)NC(COC(=O)C(Cl)Cl)(COC(=O)C(Cl)Cl)COC(=O)C(Cl)Cl | 96.6% | 103% | 98.3% | 97.1% | 90.5% | 92.4% | 98% | 102% | 108% | 100% |
| Cc1ccc(NC(=O)Nc2nc3ccccc3s2)cc1NC(=O)Nc1nc2ccccc2s1 | 90.1% | 61.5% | 92% | 77.2% | 44.5% | 79.6% | 86.6% | 91.7% | 101% | 98.5% |
| CC(C)=CCc1cc(O)cc2c1OC(C=C(C)C)C1=C2C(=O)C2=C(NCCS2(=O)=O)C1=O (configuration not stated) | -14.9% (active) | 18.5% | -44.5% (active) | -85% (active) | 10% | -96.7% (active) | -18.9% (active) | -56.2% (active) | -33.4% (active) | -28.9% (active) |
| CN(C)c1ccc(Cc2ccc(N(C)C)cc2Cl)c(Cl)c1 | 102% | 77.7% | 102% | 110% | 86.8% | 91.9% | 88.6% | 96% | 105% | 113% |
| COc1ccc(-c2nn(-c3cccc(NC(=O)Nc4ccc(Cl)c(C(F)(F)F)c4)c3)cc2-c2ccncc2)cc1Cl | 2.78% (active) | 25.6% | 32.2% | -41.1% (active) | 2.84% (active) | 14.7% | -2.96% (active) | 19.9% | 23% |  |
| C#Cc1ccc(-n2c(/C=C/c3ccc(O)c(OC)c3)nc3ncccc3c2=O)cc1 | 112% | 55.9% | 96.2% | 94.1% | 81.2% | 94.2% | 104% | 93.5% | 97.9% | 85.7% |
| COc1ccc(-c2nn(-c3cccc(NC(=O)c4ccc5c(c4)OCCO5)c3)cc2-c2ccncc2)cc1Cl | 0.486% (active) | 2.6% (active) | 70.8% | -9.64% (active) | 10.4% | 20% | 34.1% | 29.9% | 38.3% |  |
| CCN(CC)CCNC(=O)c1ccc(NC(C)=O)cc1 | 102% | 112% | 98.1% | 93.9% | 104% | 103% | 94.2% | 95.3% | 118% | 115% |
| CCCCCCNC(=O)Oc1ccc(/C(=C(/CC)Cc2ccccc2)c2ccc(OCCN3CCCCC3)cc2)cc1 | 20.3% | 80.2% | 85.9% | 69.3% | 73.2% | 84.5% | 99.5% | 96.8% | 96.4% | 91.3% |
| NC1(C(=O)O)CSSC1 | 90.7% | 40.8% | 36.4% | 15.1% | 79.1% | 69.9% | 97.4% | 32.2% | 34.8% | 111% |
| CCN1CCN(c2nc3ccccc3c3c(=O)c4ccccc4sc23)CC1 | 9.96% (active) | 44.5% | 67.2% | 27.9% | 43.7% | 7.43% (active) | 7.97% (active) | 23.5% | 31.1% | 98.5% |
| O=C1c2ccc3c4c(ccc(c24)C(=O)N1CCNCc1ccccc1)C(=O)N(CCNCc1ccccc1)C3=O | -16.5% (active) | 105% | 8.03% (active) | -46.3% (active) | 28.3% | -97.9% (active) | -31.6% (active) | -47.9% (active) | 6% (active) | 119% |
| CC1(C)Cc2c(sc3ncn4nc(-c5ccc(O)cc5)nc4c23)CO1 | 111% | 35.5% | 79.9% | 60.6% | 44.4% | 56.7% | 82.5% | 75% | 73.5% | 84.7% |
